In PubChem BioAssay (NCI):
The panel holds about 79,000 compounds, 15% with a hit somewhere; the sample as a whole holds those more often. The source made the active and inactive calls. Cut-off read from the data, not from the text of the source: active = growth inhibition above about 70%; inactive = the rest.

Assays:
[1] = NCI Yeast Anticancer Drug Screen. Data for the rad52 strain (AID 147);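 note: 0% = growth of vehicle-treated control cultures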; conditions: S. cerevisiae rad52 mutant growth inhibition, active compounds read high
Outline: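 Compounds are applied to a genetically defined yeast strain lacking normal DNA damage repair, and inhibition of growth is expressed relative to cultures given vehicle only.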

[2] = NCI Yeast Anticancer Drug Screen. Data for the wt1 strain (AID 149);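 note: 0% = growth of vehicle-treated wt1 cultures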; conditions: S. cerevisiae wt1 strain (SPY 50644) growth inhibition, active compounds read high
Outline: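 wt1 yeast, compound-treated; % growth inhibition vs vehicle control.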

[3] = NCI Yeast Anticancer Drug Screen. Data for the rad50EPP+ strain (AID 151);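 note: 0% = growth of vehicle-treated control cultures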; conditions: S. cerevisiae rad50 mutant strain, active compounds read high
Outline: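 Compounds were applied to the rad50EPP+ yeast strain, which bears a defined DNA repair alteration, and growth inhibition was determined relative to vehicle-treated cultures.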

[4] = NCI Yeast Anticancer Drug Screen. Data for the mgt1 strain (AID 153); conditions: S. cerevisiae mgt1 mutant growth inhibition, active compounds read high
Outline: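 Strain: mgt1 yeast, one of a set carrying defined DNA damage repair or cell cycle control alterations. Compound-treated growth compared with vehicle.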

[5] = NCI Yeast Anticancer Drug Screen. Data for the rad50 strain (AID 155);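 note: 0% = growth of vehicle-only cultures of the same strain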; conditions: S. cerevisiae rad50 strain growth inhibition, active compounds read high
Outline: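 Genetically altered yeast (DNA repair pathway); compound treatment; growth inhibition vs vehicle ctrl.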

[6] = NCI Yeast Anticancer Drug Screen. Data for the mec2-1 strain (AID 157); conditions: S. cerevisiae mec2-1 strain, active compounds read high
Outline: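 Strain: mec2-1 (DNA repair/cell cycle alteration). Compound exposure, then growth measured; inhibition expressed relative to vehicle.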

[7] = NCI Yeast Anticancer Drug Screen. Data for the rad14 strain (AID 159);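 note: 0% = growth of vehicle-treated control cultures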; conditions: S. cerevisiae rad14 strain growth inhibition, active compounds read high
Outline: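 Test compounds were applied to a repair-deficient yeast strain. Its growth was then compared with that of cultures given vehicle alone, and inhibition was expressed relative to those controls.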

[8] = NCI Yeast Anticancer Drug Screen. Data for the sgs1 mgt1 strain (AID 161);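 note: 0% = growth of cultures given vehicle only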; conditions: S. cerevisiae sgs1 mgt1 strain, active compounds read high
Outline: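 Inhibition of yeast growth, normalised to vehicle-treated controls, is reported for a strain bearing genetic alterations in DNA damage repair.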

[9] = NCI Yeast Anticancer Drug Screen. Data for the CLN2oe strain (AID 163);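 note: 0% = growth of vehicle-only control cultures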; conditions: S. cerevisiae CLN2oe strain, active compounds read high
Outline: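 Growth of a genetically modified yeast strain is measured after compound exposure and compared with cultures given vehicle alone.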

[10] = NCI Yeast Anticancer Drug Screen. Data for the cln2 rad14 strain (AID 165);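 note: 0% = growth equal to vehicle treated cultures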; conditions: S. cerevisiae cln2 rad14 strain, active compounds read high
Outline: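 Compounds are applied to the cln2 rad14 yeast strain, and growth is then compared with that of vehicle-treated cultures to give inhibition.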

[11] = NCI Yeast Anticancer Drug Screen. Data for the bub3 strain (AID 167); conditions: S. cerevisiae bub3 mutant strain, active compounds read high
Outline: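 Yeast carrying a defined mutation is treated with each compound, and growth is compared with that of vehicle-exposed cells to give inhibition.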

[12] = NCI Yeast Anticancer Drug Screen. Data for the wt2 strain (AID 169);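 note: 0% = growth of vehicle-treated yeast cultures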; conditions: S. cerevisiae wt2 strain growth inhibition, active compounds read high
Outline: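 This strain belongs to a panel of yeast strains with defined genetic alterations in DNA damage repair or cell cycle control. Compounds are applied, and growth inhibition is measured against vehicle-treated cultures.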

[13] = NCI Yeast Anticancer Drug Screen. Data for the mlh1 strain (AID 171);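 note: 0% = growth of vehicle-treated control cultures of the same strain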; conditions: S. cerevisiae mlh1 strain growth inhibition, active compounds read high
Outline: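 Growth of the mutant yeast strain after compound exposure, expressed as inhibition relative to vehicle-only controls.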

[14] = NCI Yeast Anticancer Drug Screen. Data for the sgs1 strain (AID 173);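 note: 0% = growth of vehicle-only control cultures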; conditions: S. cerevisiae sgs1 mutant, active compounds read high
Outline: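 Growth of a yeast strain bearing a defined genetic alteration is measured after compound treatment. Inhibition is expressed relative to vehicle-only controls.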

[15] = NCI Yeast Anticancer Drug Screen. Data for the mlh1 rad18 strain (AID 175); conditions: S. cerevisiae mlh1 rad18 strain growth inhibition, active compounds read high
Outline: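 Read-out is yeast growth inhibition, calculated against vehicle-only controls. The compound was applied to a strain engineered with DNA damage repair alterations.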

[16] = NCI Yeast Anticancer Drug Screen. Data for the rad18 strain (AID 177); conditions: S. cerevisiae rad18 mutant growth inhibition, active compounds read high
Outline: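 Growth of the mutant yeast strain after compound exposure, normalised to vehicle-only cultures.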

[17] = at 5.0 µM (retest, dose inferred, filed as 0.5)
[18] = at 50.0 µM (retest, dose inferred, filed as 5.0)

Measured: growth inhibition

O=C1C(=O)c2ccccc2C(O)=C1C(C1=C(O)c2ccccc2C(=O)C1=O)c1ccc(Cl)cc1
inactive: [1]; at 1.2 µM 9% | [1]; at 3.7 µM 26% | [1]; at 11.0 µM 62% | [1]; at 33.0 µM 60% | [1]; at 100.0 µM 48% | [2]; at 1.2 µM 4% | [2]; at 3.7 µM 8% | [2]; at 11.0 µM 31% | [2]; at 33.0 µM 32% | [2]; at 100.0 µM 29% | [3]; at 1.2 µM 7% | [3]; at 3.7 µM 28% | [3]; at 11.0 µM 51% | [3]; at 33.0 µM 48% | [3]; at 100.0 µM 30% | [4]; at 1.2 µM 4% | [4]; at 3.7 µM 9% | [4]; at 11.0 µM 64% | [4]; at 100.0 µM 69% | [5]; at 1.2 µM 11% | [5]; at 3.7 µM 18% | [5]; [17] -7% | [5]; at 11.0 µM 51% | [5]; at 33.0 µM 41% | [5]; at 100.0 µM 31% | [6]; at 1.2 µM 10% | [6]; at 3.7 µM 18% | [6]; [17] -5% | [6]; at 11.0 µM 60% | [6]; at 33.0 µM 63% | [6]; [18] -6% | [6]; at 100.0 µM 65% | [7]; at 1.2 µM 5% | [7]; at 3.7 µM -6% | [7]; at 11.0 µM 28% | [7]; at 33.0 µM 32% | [7]; at 100.0 µM 15% | [8]; [17] -2% | [8]; [18] 21% | [8]; at 50.0 µM 60.1% | [9]; at 1.2 µM 3% | [9]; at 3.7 µM 12% | [9]; at 11.0 µM 60% | [9]; at 33.0 µM 66% | [9]; at 100.0 µM 63% | [10]; [17] 0% | [10]; [18] 3% | [10]; at 50.0 µM 42.4% | [11]; at 1.2 µM -1% | [11]; at 3.7 µM 5% | [11]; [17] -3% | [11]; at 11.0 µM 55% | [11]; at 33.0 µM 66% | [11]; [18] 34% | [11]; at 100.0 µM 50% | [12]; at 1.2 µM 4% | [12]; at 3.7 µM 15% | [12]; at 11.0 µM 50% | [12]; at 33.0 µM 54% | [12]; at 100.0 µM 46% | [13]; at 1.2 µM 6% | [13]; at 3.7 µM 13% | [13]; at 11.0 µM 58% | [13]; at 33.0 µM 62% | [13]; at 100.0 µM 56% | [14]; at 1.2 µM 16% | [14]; at 3.7 µM 39% | [14]; at 100.0 µM 63% | [15]; [17] -5% | [15]; [18] 42% | [16]; at 1.2 µM 23% | [16]; at 3.7 µM 38% | [16]; at 33.0 µM 64% | [16]; at 100.0 µM 49%
active: [4]; at 33.0 µM 75% | [5]; [18] 73% | [5]; at 50.0 µM 92.5% | [6]; at 50.0 µM 72.2% | [11]; at 50.0 µM 80% | [14]; at 11.0 µM 74% | [14]; at 33.0 µM 72% | [15]; at 50.0 µM 86.2% | [16]; at 11.0 µM 70%

CC[N+](CC)(CC)c1ccccc1
inactive: [1]; at 1.2 µM 8% | [1]; at 3.7 µM -7% | [1]; at 11.0 µM 0% | [1]; at 33.0 µM -3% | [1]; at 100.0 µM -6% | [2]; at 1.2 µM -21% | [2]; at 3.7 µM -27% | [2]; at 11.0 µM -28% | [2]; at 33.0 µM -26% | [2]; at 100.0 µM -28% | [3]; at 1.2 µM -8% | [3]; at 3.7 µM -14% | [3]; at 11.0 µM -14% | [3]; at 33.0 µM -22% | [3]; at 100.0 µM -20% | [4]; at 1.2 µM 1% | [4]; at 3.7 µM 1% | [4]; at 11.0 µM -6% | [4]; at 33.0 µM 8% | [4]; at 100.0 µM -8% | [5]; at 1.2 µM 19% | [5]; at 3.7 µM 24% | [5]; [17] 17% | [5]; at 11.0 µM 16% | [5]; at 33.0 µM 14% | [5]; at 50.0 µM 62.5% | [5]; at 100.0 µM 21% | [6]; at 1.2 µM -5% | [6]; at 3.7 µM -3% | [6]; [17] 35% | [6]; at 11.0 µM -8% | [6]; at 33.0 µM 1% | [6]; at 50.0 µM -1.75% | [6]; at 100.0 µM 8% | [7]; at 1.2 µM -28% | [7]; at 3.7 µM -36% | [7]; at 11.0 µM -34% | [7]; at 33.0 µM -33% | [7]; at 100.0 µM -25% | [8]; [17] -21% | [8]; [18] -13% | [8]; at 50.0 µM 39.8% | [9]; at 1.2 µM 16% | [9]; at 3.7 µM 5% | [9]; at 11.0 µM 8% | [9]; at 33.0 µM -11% | [9]; at 100.0 µM -8% | [10]; [17] 20% | [10]; [18] 33% | [10]; at 50.0 µM 24.1% | [11]; at 1.2 µM 16% | [11]; at 3.7 µM 15% | [11]; [17] 31% | [11]; at 11.0 µM 15% | [11]; at 33.0 µM 19% | [11]; [18] 26% | [11]; at 100.0 µM 11%
active: [5]; [18] 98% | [6]; [18] 98% | [11]; at 50.0 µM 75.5%
